HPGD inh: inhibitors of human 15-hydroxyprostaglandin dehydrogenase (HPGD); purified HPGD, NADH fluorescence kinetic, PGE2 substrate; 150,000 compounds, 4.3% hits; Potency, µM, for the others: top-dose activity change, negative = inhibition, actives largely listed as inhibitors; also: potency is read from the fitted curve at half-maximal effect
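20 nM HPGD preincubated 15 min at room temperature with compound in 50 mM Tris-HCl pH 8, 0.01% Tween 20. Started with 1 mM NAD+ and 30 uM prostaglandin E2; NADH fluorescence (360/450 nm) read 5 times over 30-s intervals, last minus first.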
ALDH1A1 inh: inhibitors of human aldehyde dehydrogenase 1A1; P00352; 220,000 compounds, 7.3% hits; Purified ALDH1A1, NADH fluorescence, propionaldehyde substrate; Potency, µM (titrated, usually from 75.3 µM), for the others: top-dose activity, negative = inhibition, usual class: inhibitors; AID 1030;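 also: potency is read from the fitted curve at half-maximal effect; plate controls were no enzyme wells and a reference inhibitor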
Target sequence (P00352 whole entry, looked up): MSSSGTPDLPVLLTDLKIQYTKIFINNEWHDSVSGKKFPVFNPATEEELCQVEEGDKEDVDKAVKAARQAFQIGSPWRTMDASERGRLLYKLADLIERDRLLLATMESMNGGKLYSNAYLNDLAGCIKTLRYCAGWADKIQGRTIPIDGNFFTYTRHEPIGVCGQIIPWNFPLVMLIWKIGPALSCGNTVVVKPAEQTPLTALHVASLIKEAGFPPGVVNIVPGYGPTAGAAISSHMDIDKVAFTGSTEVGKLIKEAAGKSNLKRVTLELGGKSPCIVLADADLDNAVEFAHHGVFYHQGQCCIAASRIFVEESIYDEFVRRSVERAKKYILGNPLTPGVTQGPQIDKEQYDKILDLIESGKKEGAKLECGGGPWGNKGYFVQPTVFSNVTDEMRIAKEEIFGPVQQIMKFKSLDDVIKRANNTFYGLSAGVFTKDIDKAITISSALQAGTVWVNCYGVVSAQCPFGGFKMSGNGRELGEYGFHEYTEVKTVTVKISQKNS
PNC inhibitor: perinucleolar compartment assembly inhibition; 140,000 compounds, 3.1% hits; activity change (PNC), negative = inhibition, % at 10 µM; PC3M PTB-GFP, PNC prevalence imaging, 16 h; stronger effect = lower value;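 active = readout at or below -70, meaning at least 70% loss of cells showing the perinucleolar compartment, a nuclear body marking cancer cells; inconclusive = readout between -30 and a set limit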;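 also: plate controls were DMSO wells for no effect and camptothecin positive control wells for full effect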
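Compounds are pinned in duplicate onto adhered PC3M cells stably expressing GFP-tagged PTB and incubated 16 h at 37 C. Cells are then fixed, nuclei stained with Hoechst, and PNC-positive cells counted.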
* = called active by the depositor; ? = inconclusive; . = no result given; [ ] = dose if it differs, or a comment. A selection: hits, their analogues and other compounds. The true share with any hit is near 11%. Unless noted, calls follow the shape of the dose curve; as a rule, active = well fitted inhibition curve with a large enough effect (not every such curve was filed as active); inconclusive = small, poorly fitted or top-dose-only effect, or another doubt; inactive = no such curve, though single readings can be large or run the other way. Unless noted, % is scaled to controls: 0 for no effect and ±100 for the full control effect.

SMILES | HPGD inh | ALDH1A1 inh | PNC inhibitor
COc1cc(/C=N/NC(=O)c2ccc(O)cc2)ccc1Oc1ccc([N+](=O)[O-])cn1 | 22µM* | 18% | ?
CC1=C(C(=O)OC(C)C)C2(O)C(=O)c3ccccc3C2(O)N1 (configuration not stated) | -11% | 13µM* | ?
COc1ccc(CN(Cc2ccc(C(=O)O)cc2)C(=S)Nc2ccc(C)cc2)cc1OC | . | -5% | .
CC(=O)Nc1cc[n+](C(C)C(=O)c2ccc(Br)cc2)cc1 (configuration not stated) | . | -1% | .
CCC(=O)N1CCc2cc(Br)cc(S(=O)(=O)CCC(=O)NCc3ccco3)c21 | -7% | -8% | -119*
Cc1ccccc1-n1nnnc1SCc1csc(-c2ccccc2)n1 | -15% | 7.9µM* | -20
C/C(=C\CO)CCC(C)CCCC(C)CCCC(C)C (configuration not stated) | -9% | -16% | .
CCCOc1ccc(NC(=O)CC2C(=O)N(Cc3ccccc3)C(=S)N2Cc2cccs2)cc1 (configuration not stated) | -17% | ? | 6
CC(=O)OCCCNc1cc(Sc2nc3ccccc3s2)c2nonc2c1[N+](=O)[O-] | 2.5µM* | 11µM* | 16
C/C=C1\C2C=C(C)C[C@@]1(N)c1ccc(=O)[nH]c1C2 | -5% | 7% | .
CCOc1ncccc1C(=O)OCC(=O)Nc1cccc(S(N)(=O)=O)c1 | . | 22% | .
CC1=NN(C(=O)c2ccncc2)C(=O)[C@@H]1N=Nc1ccc2ccccc2c1 | -7% | 6%[13.5 µM] | .
COc1ccc(CNC(=O)[C@H]2C[C@@H]2[C@H](NP(=O)(c2ccccc2)c2ccccc2)c2ccccc2)cc1OC | -7% | -12% | .
CC(C)C[C@@H](CC(=O)N[C@H](CC(=O)N[C@@H]1CCCC[C@H]1C(=O)N[C@H](CC(=O)N[C@@H](CCC(=O)O)CC(=O)O)Cc1ccccc1)C(C)C)NC(=O)[C@@H]1CNCC[C@H]1N | -3% | -14% | .
COc1ccc(-c2cc(C(=O)N/N=C/c3ccc4c(c3)OCO4)c3ccccc3n2)c(OC)c1 | 55% | ? | 17
CCN(CC)c1ccc(C(=O)N2CCN(Cc3ccccc3)CC2)cc1 | -14% | 12% | 9
CC(C)CC1(C)NC(=O)N(CC(=O)Nc2cccc(S(=O)(=O)N(C)c3ccccc3)c2)C1=O (configuration not stated) | . | 12% | .
O=C(CCN1C(=O)c2ccccc2C1=O)N1CCN(c2ccccc2)CC1 | -4% | 7% | 33
O=C(Nc1cccc(Oc2ccc3c(c2)C(=O)NC3=O)c1)c1ccco1 | 20µM* | 5% | -92*
COc1ccc(OC)c(NC(=O)c2cc3ccccc3o2)c1 | ? | ? | -23
OCc1ccccc1O[C@H]1OC(CO)C(O)C(O)C1O (some centres not stated) | 5% | 2% | .
Cc1ccc(CNc2ccc3c(c2)OCO3)cc1 | ? | ? | -22
Cc1noc(C)c1C(=O)N1CCN(CCc2ccccc2)CC1 | -2% | -44% | -102*
O=C(Nc1ccc2oc(=O)ccc2c1)c1cc2ccccc2o1 | ? | -3% | -119*
O=C(Nc1ccc2c(c1)OCO2)c1nn(-c2ccccc2)c(=O)c2ccccc12 | -7% | -1% | ?
SMILES | HPGD inh | ALDH1A1 inh | PNC inhibitor
O=C1CC(c2ccccc2F)C2=C(COC2=O)N1 (configuration not stated) | . | 18µM* | .
Cc1ccc(NC(=O)c2ccc(-n3cccn3)c([N+](=O)[O-])c2)cc1 | -18% | ? | ?
Cn1c(=O)c2[nH]c(Nc3ccccc3)nc2n(C)c1=O | -20% | 9% | -100*
COc1ccc(CNC(=O)CN(Cc2ccc(Cl)cc2)S(=O)(=O)c2ccccc2)cc1 | 3% | 2.2µM* | ?
CC1(C)[C@@H](O)CC[C@]2(C)C3C(=O)C=C4C5C[C@@](C)(C(=O)O)CC[C@]5(C)CC[C@@]4(C)[C@]3(C)CC[C@@H]12 (some centres not stated) | -1% | 0% | .
N[C@H](C(=O)O)[C@H](N)C(=O)O | -1% | -1%[13.5 µM] | .
CCOc1ccc(C(=O)NC2CCN(S(C)(=O)=O)CC2)cc1 | -3% | 18% | -87*
COc1ccc(C2=NO[C@@H]3C(=O)N(c4ccc5c(c4)OCCO5)C(=O)[C@H]23)cc1OC | -16% | ? | ?
COc1cccc2cc(C(C)=O)c(=O)oc12 | 1% | 11% | -24
COc1ccc(C(=O)N2CCN(c3ccccc3OC)CC2)cc1 | . | -5% | .
CCC(C)Nc1nc(OCC(F)(F)F)nc(OCC(F)(F)F)n1 (configuration not stated) | -12% | 7% | 50
CC(=O)Nc1ccc2nc(C)n(Cc3ccc(Cl)cc3)c(=O)c2c1 | -22% | 2% | -90*
O=S(=O)(c1ccc(NC(=S)NN=C(Cc2ccccc2)Cc2ccccc2)cc1)N1CCOCC1 | . | 18µM* | .
NC(=S)NNC(=O)C12CC3CC(CC(C3)C1)C2 | -7% | ? | -12
CN1c2ccccc2C(C)(C)C12CC(c1ccc(Cl)c(S(=O)(=O)N3CCCC3)c1)=NO2 (configuration not stated) | -7% | -9% | -121*
COc1ccccc1-c1noc(-c2ccccc2C(=O)Nc2cccnc2)n1 | -1% | ? | 14
COc1cc(C2c3c(oc4ccccc4c3=O)C(=O)N2CCN2CCOCC2)cc(OC)c1OC (configuration not stated) | 3% | 8% | 12
O=C(C(=S)N1CCOCC1)c1c[nH]c2ccccc12 | . | 3.2µM* | .
Cc1ccc(NS(=O)(=O)c2ccc(N3CCN(c4ccc(O)cc4)CC3)c([N+](=O)[O-])c2)c(C)c1 | -5% | 14µM* | -19
CCn1c(=O)cc(OCC(=O)N2CCN(c3ccc(F)cc3)CC2)c2ccccc21 | . | -12% | .
CC1CCCC(NC(=O)COC(=O)Cc2ccc(Br)cc2)C1C (configuration not stated) | . | 7% | .
COc1ccc(CN2CCN(Cc3csc(C(C)=O)c3)CC2CCO)c(C)c1C (configuration not stated) | . | -6% | .
O=c1c(OC2OC(CO)C(O)C(O)C2O)c(-c2ccc(O)c(O)c2)oc2cc(O)cc(O)c12 (configuration not stated) | -16% | -14% | 9
CCOc1cccc2c1OC(c1cc(OC)c(OC)c(OC)c1)N1N=C(c3ccc(C)o3)CC21 (configuration not stated) | -24% | ? | 21
CCCCNC(=O)Nc1ccccc1C(=O)NCCC | -23% | 12% | -100*
SMILES | HPGD inh | ALDH1A1 inh | PNC inhibitor
Cc1ccc(NCC(=O)NNC2=NCCC2)c(C)c1 | -1% | 1% | 31
CCOC(=O)[C@]1(C(NC(=O)OC)c2cccc(C)c2)CCCC1=O (some centres not stated) | . | 7%[13.5 µM] | .
CCOC(=O)c1nonc1NC(C)=O | -5% | 0% | -100*
Cc1nn2c(CN(C(=O)COc3ccccc3)c3ccccc3)nnc2c2ccccc12 | -22% | 11µM* | 8
CC(=O)CC(=O)Nc1ccc(Nc2ccccc2)cc1 | -9% | 6% | 73
C=CCNC(=O)/C(C#N)=C/c1ccc(C)o1 | . | -14% | .
O=C(Oc1ccccc1)C1O[C@@H]1c1ccccc1 (some centres not stated) | -5% | -7% | .
Cc1[nH]c(=O)[nH]c(=O)c1CSc1nnc(CCCCCNC(=O)OC(C)(C)C)o1 | 25µM* | 4% | 10
Cc1cc(C)nc(NS(=O)(=O)c2ccc(NC(=O)c3cc(-c4ccccc4)nc4ccccc34)cc2)n1 | -11% | ? | ?
CC(=O)c1ccc(-n2c(CCC(=O)O)ccc2-c2cccs2)cc1 | -18% | 3.5µM* | ?

Bioassay records (PubChem BioAssay)
